Experiments:
Assay in all cases: log2 ratio of Biotin-Ahx-Ub-VS probe labelling (fragment/DMSO); higher = less target engagement (more negative = stronger competition), active = hit call of the paper (q ≤ 0.05, log2 ratio ≤ -1)
Details in all cases: compound concentration: 200 uM; treatment time: 3 h
[1] = target: T1, USP42 (UniProt Q9H9J4)
T1 sequence (whole entry): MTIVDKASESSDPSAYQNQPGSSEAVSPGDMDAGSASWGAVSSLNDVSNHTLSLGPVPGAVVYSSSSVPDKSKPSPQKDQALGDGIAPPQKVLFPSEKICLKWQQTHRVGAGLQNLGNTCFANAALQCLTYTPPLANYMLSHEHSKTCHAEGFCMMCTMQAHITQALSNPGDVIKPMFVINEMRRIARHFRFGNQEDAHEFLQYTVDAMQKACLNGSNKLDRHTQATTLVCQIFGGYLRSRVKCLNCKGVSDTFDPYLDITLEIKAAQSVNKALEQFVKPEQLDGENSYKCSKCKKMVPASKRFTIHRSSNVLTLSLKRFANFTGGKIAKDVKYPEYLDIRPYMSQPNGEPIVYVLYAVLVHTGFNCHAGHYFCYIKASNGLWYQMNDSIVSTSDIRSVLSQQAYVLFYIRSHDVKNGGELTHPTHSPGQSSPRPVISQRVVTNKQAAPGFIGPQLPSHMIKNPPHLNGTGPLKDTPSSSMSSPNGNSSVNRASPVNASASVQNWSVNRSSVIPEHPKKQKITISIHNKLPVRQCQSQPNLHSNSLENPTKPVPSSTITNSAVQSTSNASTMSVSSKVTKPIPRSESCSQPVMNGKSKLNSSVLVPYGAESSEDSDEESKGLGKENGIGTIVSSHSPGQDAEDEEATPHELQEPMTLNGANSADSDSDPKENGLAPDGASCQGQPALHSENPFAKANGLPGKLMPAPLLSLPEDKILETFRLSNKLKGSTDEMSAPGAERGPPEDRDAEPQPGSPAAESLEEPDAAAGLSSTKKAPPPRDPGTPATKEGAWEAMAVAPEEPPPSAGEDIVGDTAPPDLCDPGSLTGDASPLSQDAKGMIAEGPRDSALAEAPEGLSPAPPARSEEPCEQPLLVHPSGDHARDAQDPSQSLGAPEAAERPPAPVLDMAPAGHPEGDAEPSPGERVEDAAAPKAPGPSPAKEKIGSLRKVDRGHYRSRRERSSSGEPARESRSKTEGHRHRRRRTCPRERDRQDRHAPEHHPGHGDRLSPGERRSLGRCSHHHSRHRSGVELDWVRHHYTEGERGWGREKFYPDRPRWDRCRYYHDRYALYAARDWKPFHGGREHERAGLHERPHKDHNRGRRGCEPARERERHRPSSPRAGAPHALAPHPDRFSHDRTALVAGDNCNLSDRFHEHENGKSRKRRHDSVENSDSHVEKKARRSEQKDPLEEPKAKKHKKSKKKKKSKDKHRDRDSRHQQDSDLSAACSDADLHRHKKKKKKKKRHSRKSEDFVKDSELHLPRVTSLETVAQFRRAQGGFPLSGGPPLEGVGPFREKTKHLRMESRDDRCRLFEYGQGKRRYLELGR
Procedure, shortened: (§1)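 Labelled DUBs from HEK293T lysate were NeutrAvidin-enriched, digested with LysC and trypsin, and run by diaPASEF LC-MS/MS. Before that, each 495 µg sample in Tris/CHAPS/IGEPAL buffer with protease inhibitors was treated in triplicate with fragment at 200 µM or vehicle for 3 h, then with Biotin-Ahx-Ub-VS at 0.5 µM final for 1 h. Values are average log2 ratios of fragment over vehicle by unpaired t-test, based on global-median-normalised Spectronaut label-free quantities from proteins with ≥2 unique peptides.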

[2] = target: USP46 (UniProt P62068)
Procedure, shortened: as §1

[3] = target: T2, USP47 (UniProt Q96K76)
T2 sequence (whole entry): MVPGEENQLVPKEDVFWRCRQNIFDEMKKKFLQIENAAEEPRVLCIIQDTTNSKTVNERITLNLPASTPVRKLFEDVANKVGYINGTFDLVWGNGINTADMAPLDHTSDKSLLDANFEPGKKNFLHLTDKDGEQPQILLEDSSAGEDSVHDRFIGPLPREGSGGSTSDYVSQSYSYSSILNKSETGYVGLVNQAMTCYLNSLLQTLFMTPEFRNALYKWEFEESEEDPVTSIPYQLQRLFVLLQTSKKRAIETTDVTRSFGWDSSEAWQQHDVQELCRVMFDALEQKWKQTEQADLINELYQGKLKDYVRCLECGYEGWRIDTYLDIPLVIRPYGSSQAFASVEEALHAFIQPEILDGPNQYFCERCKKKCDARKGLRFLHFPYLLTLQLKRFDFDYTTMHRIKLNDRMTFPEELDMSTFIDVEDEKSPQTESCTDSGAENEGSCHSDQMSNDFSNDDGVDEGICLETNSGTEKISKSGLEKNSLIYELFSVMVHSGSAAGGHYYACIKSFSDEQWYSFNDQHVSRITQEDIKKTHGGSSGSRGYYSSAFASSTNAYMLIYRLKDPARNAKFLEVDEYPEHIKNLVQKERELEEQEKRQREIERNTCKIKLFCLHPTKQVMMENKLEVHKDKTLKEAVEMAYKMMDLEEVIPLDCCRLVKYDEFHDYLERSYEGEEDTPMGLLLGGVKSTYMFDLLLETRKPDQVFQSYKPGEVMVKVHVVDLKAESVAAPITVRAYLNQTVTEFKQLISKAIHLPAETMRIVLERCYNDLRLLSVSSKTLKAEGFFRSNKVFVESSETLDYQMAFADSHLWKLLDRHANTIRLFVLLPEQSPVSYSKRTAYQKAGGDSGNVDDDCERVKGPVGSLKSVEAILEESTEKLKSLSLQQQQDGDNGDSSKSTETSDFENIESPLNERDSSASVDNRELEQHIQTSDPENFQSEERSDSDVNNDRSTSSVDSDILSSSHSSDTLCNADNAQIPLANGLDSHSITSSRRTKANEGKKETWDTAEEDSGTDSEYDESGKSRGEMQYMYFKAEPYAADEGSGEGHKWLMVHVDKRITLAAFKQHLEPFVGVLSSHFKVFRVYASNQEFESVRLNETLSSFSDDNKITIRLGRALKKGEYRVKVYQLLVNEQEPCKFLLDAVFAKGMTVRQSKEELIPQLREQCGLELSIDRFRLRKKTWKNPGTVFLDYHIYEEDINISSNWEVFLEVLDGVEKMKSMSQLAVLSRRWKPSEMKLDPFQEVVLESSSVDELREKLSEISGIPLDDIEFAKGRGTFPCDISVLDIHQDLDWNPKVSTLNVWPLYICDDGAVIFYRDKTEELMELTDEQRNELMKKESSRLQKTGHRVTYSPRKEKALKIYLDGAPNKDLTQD
Procedure, shortened: as §1

[4] = target: T3, USP48 (UniProt Q86UV5)
T3 sequence (whole entry): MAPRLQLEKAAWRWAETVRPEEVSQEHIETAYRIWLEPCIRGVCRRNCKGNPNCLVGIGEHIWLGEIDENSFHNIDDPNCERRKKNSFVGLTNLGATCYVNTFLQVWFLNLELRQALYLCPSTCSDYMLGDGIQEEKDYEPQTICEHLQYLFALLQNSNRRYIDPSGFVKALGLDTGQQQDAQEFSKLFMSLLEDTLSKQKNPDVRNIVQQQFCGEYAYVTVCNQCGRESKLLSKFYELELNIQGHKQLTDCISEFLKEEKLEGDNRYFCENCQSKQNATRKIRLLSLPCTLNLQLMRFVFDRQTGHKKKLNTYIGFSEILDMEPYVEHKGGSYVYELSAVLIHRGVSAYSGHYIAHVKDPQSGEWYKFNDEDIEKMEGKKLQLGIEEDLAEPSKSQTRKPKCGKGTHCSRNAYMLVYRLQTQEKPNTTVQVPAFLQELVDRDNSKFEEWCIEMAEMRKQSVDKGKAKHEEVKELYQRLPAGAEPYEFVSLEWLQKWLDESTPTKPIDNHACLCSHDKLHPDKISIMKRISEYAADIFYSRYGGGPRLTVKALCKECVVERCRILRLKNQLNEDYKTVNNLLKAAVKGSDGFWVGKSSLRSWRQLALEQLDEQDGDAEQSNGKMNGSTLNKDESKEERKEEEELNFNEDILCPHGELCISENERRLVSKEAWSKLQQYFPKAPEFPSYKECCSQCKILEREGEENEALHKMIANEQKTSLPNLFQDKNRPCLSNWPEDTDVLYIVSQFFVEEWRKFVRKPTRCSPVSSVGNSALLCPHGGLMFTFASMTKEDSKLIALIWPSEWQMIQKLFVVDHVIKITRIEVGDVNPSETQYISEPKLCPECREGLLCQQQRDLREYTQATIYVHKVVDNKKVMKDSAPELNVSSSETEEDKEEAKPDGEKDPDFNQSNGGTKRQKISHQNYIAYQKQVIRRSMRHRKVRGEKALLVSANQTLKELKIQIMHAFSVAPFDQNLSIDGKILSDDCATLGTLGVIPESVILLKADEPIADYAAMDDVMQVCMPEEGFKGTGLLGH
Procedure, shortened: as §1

[5] = target: T4, USP5 (UniProt P45974)
T4 sequence (whole entry): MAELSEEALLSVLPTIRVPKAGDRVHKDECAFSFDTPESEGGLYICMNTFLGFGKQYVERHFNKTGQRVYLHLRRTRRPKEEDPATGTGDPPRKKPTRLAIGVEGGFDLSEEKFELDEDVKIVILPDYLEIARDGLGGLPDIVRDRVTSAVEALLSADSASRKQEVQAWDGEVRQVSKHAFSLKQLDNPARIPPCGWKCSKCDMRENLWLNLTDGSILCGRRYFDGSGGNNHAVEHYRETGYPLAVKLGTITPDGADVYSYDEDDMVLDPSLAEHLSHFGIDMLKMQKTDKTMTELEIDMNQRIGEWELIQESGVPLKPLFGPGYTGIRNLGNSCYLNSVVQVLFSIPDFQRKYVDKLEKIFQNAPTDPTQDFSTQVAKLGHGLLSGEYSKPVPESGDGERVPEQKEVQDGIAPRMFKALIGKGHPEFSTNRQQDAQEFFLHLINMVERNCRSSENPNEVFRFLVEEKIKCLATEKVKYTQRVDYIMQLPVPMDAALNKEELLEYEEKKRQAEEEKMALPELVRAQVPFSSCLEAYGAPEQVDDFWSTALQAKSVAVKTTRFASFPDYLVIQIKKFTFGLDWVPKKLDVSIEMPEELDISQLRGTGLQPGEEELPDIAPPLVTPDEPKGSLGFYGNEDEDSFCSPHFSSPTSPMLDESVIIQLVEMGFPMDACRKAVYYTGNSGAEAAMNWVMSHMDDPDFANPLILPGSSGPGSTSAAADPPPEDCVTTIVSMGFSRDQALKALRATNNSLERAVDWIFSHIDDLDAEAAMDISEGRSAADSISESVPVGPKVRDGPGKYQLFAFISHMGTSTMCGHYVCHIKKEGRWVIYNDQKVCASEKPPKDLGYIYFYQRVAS
Procedure, shortened: as §1

[6] = target: USP54 (UniProt Q70EL1)
Procedure, shortened: as §1

[7] = target: USP7 (UniProt Q93009)
Procedure, shortened: as §1

[8] = target: T5, USP8 (UniProt P40818)
T5 sequence (whole entry): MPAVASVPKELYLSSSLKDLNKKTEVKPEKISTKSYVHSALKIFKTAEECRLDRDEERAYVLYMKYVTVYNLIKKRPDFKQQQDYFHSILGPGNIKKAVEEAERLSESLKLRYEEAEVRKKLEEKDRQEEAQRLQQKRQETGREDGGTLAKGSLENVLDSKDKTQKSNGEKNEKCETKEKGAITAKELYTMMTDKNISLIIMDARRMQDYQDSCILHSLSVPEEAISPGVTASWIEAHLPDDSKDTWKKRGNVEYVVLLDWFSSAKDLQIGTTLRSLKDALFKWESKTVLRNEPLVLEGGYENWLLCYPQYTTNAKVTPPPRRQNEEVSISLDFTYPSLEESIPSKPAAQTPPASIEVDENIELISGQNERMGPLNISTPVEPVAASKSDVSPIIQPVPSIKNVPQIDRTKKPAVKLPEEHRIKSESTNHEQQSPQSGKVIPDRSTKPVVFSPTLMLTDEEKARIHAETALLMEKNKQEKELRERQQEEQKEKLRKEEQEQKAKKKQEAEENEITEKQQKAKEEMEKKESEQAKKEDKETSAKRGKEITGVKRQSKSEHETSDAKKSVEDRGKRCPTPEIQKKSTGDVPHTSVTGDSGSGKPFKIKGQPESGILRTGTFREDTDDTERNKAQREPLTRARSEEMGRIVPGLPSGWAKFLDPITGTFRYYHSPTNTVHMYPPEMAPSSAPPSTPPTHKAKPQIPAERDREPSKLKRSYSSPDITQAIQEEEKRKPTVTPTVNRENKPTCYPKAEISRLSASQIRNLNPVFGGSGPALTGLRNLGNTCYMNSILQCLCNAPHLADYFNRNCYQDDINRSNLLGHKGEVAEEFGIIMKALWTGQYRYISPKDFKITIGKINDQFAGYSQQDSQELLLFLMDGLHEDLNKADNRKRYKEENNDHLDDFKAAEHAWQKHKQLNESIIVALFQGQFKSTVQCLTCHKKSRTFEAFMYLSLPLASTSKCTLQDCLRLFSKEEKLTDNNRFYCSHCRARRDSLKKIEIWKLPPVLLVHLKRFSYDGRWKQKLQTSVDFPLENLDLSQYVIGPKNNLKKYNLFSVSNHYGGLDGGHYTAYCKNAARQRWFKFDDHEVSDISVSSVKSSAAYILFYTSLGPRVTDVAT
Procedure, shortened: as §1

Measured: log2 ratio of Biotin-Ahx-Ub-VS probe labelling

USP46, sequence (P62068 whole entry): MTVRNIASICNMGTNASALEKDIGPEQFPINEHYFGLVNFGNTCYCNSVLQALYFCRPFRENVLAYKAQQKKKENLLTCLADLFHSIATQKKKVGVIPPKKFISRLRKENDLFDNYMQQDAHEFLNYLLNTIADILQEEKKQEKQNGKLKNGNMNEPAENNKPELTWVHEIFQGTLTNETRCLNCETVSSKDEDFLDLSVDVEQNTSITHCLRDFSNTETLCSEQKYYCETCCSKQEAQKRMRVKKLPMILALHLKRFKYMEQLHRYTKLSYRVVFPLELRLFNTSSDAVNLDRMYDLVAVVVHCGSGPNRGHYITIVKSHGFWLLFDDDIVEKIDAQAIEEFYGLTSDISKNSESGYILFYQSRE
USP54, sequence (Q70EL1 whole entry): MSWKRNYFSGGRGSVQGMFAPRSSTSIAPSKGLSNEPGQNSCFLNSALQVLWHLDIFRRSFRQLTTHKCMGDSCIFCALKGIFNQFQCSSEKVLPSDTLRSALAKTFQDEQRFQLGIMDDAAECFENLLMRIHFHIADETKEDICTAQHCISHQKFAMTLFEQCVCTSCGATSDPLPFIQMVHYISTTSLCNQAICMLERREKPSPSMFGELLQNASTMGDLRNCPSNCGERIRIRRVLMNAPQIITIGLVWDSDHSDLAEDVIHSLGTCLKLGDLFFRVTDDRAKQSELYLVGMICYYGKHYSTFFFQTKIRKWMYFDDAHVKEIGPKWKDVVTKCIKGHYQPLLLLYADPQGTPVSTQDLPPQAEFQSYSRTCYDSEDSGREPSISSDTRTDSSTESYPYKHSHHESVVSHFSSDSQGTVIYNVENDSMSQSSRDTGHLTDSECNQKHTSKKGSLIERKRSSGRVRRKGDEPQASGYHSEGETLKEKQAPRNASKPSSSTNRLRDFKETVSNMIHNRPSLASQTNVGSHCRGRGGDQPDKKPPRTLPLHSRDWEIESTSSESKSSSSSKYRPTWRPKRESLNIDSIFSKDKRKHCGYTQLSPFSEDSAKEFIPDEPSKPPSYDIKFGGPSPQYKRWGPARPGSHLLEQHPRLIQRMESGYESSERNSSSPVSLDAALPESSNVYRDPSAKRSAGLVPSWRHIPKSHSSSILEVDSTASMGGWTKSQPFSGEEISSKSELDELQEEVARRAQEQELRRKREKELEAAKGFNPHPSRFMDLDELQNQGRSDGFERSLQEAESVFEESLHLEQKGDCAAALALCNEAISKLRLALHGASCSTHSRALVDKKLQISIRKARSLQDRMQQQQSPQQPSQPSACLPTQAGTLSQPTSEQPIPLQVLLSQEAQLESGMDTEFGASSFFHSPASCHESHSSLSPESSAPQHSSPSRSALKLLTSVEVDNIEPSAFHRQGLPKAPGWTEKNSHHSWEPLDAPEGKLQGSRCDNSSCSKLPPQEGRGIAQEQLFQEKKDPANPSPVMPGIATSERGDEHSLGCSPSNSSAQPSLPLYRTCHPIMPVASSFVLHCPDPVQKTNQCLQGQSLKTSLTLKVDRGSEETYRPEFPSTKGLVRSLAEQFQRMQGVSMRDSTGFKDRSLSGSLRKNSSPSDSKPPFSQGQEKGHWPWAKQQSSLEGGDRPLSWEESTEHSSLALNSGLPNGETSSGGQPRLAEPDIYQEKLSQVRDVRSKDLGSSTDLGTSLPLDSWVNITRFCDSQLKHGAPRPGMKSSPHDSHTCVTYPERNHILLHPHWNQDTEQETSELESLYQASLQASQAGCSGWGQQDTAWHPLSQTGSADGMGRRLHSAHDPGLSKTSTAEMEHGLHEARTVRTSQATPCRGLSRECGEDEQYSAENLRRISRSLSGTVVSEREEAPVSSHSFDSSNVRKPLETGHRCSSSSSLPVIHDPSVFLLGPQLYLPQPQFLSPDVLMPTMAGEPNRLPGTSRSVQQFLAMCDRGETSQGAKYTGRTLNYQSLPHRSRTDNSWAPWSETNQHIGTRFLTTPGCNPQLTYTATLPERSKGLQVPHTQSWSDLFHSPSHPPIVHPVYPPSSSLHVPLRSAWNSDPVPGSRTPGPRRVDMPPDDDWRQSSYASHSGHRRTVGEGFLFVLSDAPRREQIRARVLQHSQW
USP7, sequence (Q93009 whole entry, looked up): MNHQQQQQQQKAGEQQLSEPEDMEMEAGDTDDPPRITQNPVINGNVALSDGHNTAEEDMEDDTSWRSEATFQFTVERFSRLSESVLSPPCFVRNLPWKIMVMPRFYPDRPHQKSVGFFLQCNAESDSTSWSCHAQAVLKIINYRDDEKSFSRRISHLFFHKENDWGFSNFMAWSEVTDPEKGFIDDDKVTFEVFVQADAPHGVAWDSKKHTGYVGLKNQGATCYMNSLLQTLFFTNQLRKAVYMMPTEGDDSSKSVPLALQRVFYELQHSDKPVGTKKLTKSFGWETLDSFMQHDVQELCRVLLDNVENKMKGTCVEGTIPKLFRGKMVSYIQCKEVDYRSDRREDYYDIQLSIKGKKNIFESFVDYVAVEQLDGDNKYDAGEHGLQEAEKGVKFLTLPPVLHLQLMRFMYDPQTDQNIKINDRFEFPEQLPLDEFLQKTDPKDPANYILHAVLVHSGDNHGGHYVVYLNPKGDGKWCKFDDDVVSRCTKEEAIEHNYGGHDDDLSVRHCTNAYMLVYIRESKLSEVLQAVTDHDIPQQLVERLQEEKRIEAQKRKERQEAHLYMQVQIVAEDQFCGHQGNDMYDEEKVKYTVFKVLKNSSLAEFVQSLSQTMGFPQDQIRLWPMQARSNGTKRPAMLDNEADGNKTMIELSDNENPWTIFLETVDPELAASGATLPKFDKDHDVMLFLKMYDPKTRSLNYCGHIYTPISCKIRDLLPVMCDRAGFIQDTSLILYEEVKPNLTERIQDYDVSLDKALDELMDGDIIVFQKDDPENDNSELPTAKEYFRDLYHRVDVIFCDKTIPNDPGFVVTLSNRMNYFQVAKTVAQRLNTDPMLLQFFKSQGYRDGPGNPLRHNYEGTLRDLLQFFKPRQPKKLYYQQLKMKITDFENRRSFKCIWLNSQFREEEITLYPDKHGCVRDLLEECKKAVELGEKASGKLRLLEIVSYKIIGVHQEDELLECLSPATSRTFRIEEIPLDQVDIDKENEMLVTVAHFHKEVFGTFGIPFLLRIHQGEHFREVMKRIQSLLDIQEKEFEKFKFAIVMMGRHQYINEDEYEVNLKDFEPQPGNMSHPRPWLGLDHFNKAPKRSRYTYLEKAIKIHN

Cc1cccc(NC(=O)CCl)c1C
inactive: [1] 0.0545 | [2] -0.22 | [3] -0.266 | [4] -0.0682 | [5] -0.738 | [6] -0.507 | [7] -0.293 | [8] -0.346
